# BAP1 inh: inhibitors of human BAP1 deubiquitinase. Q92560. recombinant BAP1, Ub-AMC hydrolysis fluorescence kinetic; active compounds read low. calls only at 20 µM. actives 0.48% (n = 72,000);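 active = activity remaining at or below 50% of control, provided the compound also passes the data quality filters; inactive = the rest, including low values that fail the filters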;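 note: 100% = DMSO wells rate and 0% = substrate alone blank rate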
# FXIa mix inh: factor XIa (human) inhibition, mixture screen; P03951; purified FXIa, fluorogenic substrate, pooled mixtures; inhibition, % at 5 µM; actives 0.19% (n = 62,000);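 note: each value is inhibition by a whole ten-compound pool holding the compound; 0% = enzyme with no mixture and 100% = wells lacking enzyme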
# FXIIa inh mix: blocks human factor XIIa in pooled compound mixtures | actives 0.2% (n = 62,000) | P00748 | inhibition, % at 5 µM | AID 684 | purified FXIIa, fluorogenic substrate;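 note: 0% = enzyme without compound and 100% = no enzyme blank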
# C1s inh: blocks human complement C1s protease activity | P09871 | purified C1s, fluorogenic AMC substrate, pooled mixtures | mean inhibition % of two 10-compound mixtures (active compounds read high), % at 5 µM (by protocol) | actives 0.16% (n = 62,000) | AID 538;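 active = inhibition above 20% in each of the two 10-compound mixture wells holding the compound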;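 note: 0% = enzyme wells lacking compound mixture and 100% = no-enzyme blank wells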
# CatG inh: inhibitors of human cathepsin G; inhibition, % at 5 µM (by protocol); AID 581; purified enzyme, AMC-tetrapeptide fluorescence, pooled mixtures; actives 0.2% (n = 62,000); P08311;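 active = inhibition above 20% in each of the two mixture wells holding the compound; inactive = inhibition of 20% or less in either well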;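 note: 0% = enzyme control without mixture and 100% = blank lacking enzyme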
# HePTP inhibitor: human HePTP phosphatase inhibition; recombinant HePTP phosphatase activity, OD absorbance; P35236; actives 0.64% (n = 110,000); inhibition, % at 20 µM; in the data active = inhibition above about 50%;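 note: plate controls were vehicle for no effect and reference inhibitor for full effect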
# Target sequence (P35236 whole entry, looked up): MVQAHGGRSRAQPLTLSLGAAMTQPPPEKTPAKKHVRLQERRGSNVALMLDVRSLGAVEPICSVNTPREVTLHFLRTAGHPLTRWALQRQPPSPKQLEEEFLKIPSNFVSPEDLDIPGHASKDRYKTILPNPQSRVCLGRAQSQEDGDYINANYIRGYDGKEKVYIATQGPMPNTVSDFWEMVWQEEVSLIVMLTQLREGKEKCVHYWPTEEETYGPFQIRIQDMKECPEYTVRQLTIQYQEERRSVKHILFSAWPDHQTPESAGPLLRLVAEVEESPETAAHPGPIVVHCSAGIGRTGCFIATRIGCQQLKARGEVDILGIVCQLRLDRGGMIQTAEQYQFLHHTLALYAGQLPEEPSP
# BAP1 inh conf: BAP1 (human) enzyme inhibition, confirmed. purified BAP1, Ub-ethyl ester hydrolysis, HPLC; active compounds read low. shares compounds with BAP1 inh. actives 8% (n = 310). % of control activity, % at 20 µM. AID 753;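 active = percent of control activity at or below 60%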
# An asterisk follows results filed as active; i = inactive; / = not tested or not shown; + = active, no number. Hits are enriched below; roughly 1.1% of the tested compounds scored in any of these assays. Cut-off read from the data, not from the text of the source, unless noted: active = inhibition above about 20% (passing the limit was not always enough); inactive = the rest.
SMILES,BAP1 inh,FXIa mix inh,FXIIa inh mix,C1s inh,CatG inh,HePTP inhibitor,others
CN1C(=O)NC(=O)/C(=C/c2ccc(Br)o2)C1=O,/,/,/,/,/,76.2*,
O=C(CF)NC(=C(Cl)Cl)P(=O)(c1ccccc1)c1ccccc1,/,/,/,/,/,103.0*,
O=C1NC(=O)N(c2cccc(Br)c2)C(=O)/C1=C/c1ccco1,/,/,/,/,/,101.9*,
O=c1[nH]c(=S)n(-c2ccccc2F)c(O)c1C=C1C=CC=N1,/,/,/,/,/,102.6*,
Cc1ccccc1CN1CCN(Cc2ccc(F)cc2)CC1,/,/,/,/,/,-8.9,
O=[N+]([O-])c1ccc(CN2CCN(Cc3cccc(Cl)c3)CC2)cc1,/,/,/,/,/,-1.6,
COCCOC(=O)c1c(N)n(Cc2ccco2)c2nc3ccccc3nc12,/,/,/,/,/,3.3,BAP1 inh conf=145.4
OCC1(CO)COC(c2cccnc2)N1 (configuration not stated),i,5.4,9.5,18.7,10.9,2.0,
CNc1ccc2oc(C[C@H]3O[C@@]4(CC[C@H]3C)O[C@H]([C@H](C)C(=O)c3ccc[nH]3)[C@H](C)C[C@H]4C)nc2c1C(=O)O,+,/,/,/,/,/,
O=C(Nc1cccnc1)c1c(O)c2c(n(Cc3ccccc3)c1=O)CCCC2,+,-1.7,5.6,1.6,-1.3,8.0,BAP1 inh conf=69.0
CC1(C)C(c2ccccc2)=NC(c2cccnc2)N1O (configuration not stated),i,8.6,5.0,62.0*,7.5,10.0,
CCc1ccc(N2C(=O)CC(=O)NC2=S)cc1,/,/,/,/,/,8.7,
COC(=O)c1cc2c(cn1)[nH]c1ccccc12,+,/,/,/,/,/,
CCOc1ccc(N2C(=O)/C(=C/c3ccc(Br)o3)C(=O)NC2=S)cc1,/,/,/,/,/,101.0*,
CC1(C)CN1S(=O)(=O)c1ccccc1 (configuration not stated),/,/,/,/,/,-9.0,
CCCCn1c(=O)c(C(=O)NCc2ccncc2)c(O)c2ccccc21,+,-5.9,3.1,-21.6,4.3,2.7,BAP1 inh conf=140.5
O=C(Nc1ccncc1)c1c(O)c2ccccc2n(Cc2ccccc2)c1=O,i,/,/,/,/,6.4,
COc1ccc(/C=C2\CC3C4CC=C5CC(O)CCC5(C)C4CCC3(C)C2O)cc1 (configuration not stated),/,/,/,/,/,7.3,
Cc1cccc(N2C(=O)NC(=O)C(=Cc3ccco3)C2=O)c1,/,/,/,/,/,15.6,
N/C(=N\[N+](=O)[O-])N1CCN(C(=O)c2ccco2)CC1,/,/,/,/,/,-13.8,
CN1C(=O)NC(=O)/C(=C/c2ccc(-c3ccc([N+](=O)[O-])cc3)o2)C1=O,/,/,/,/,/,-3.6,
C=CCN1C(=O)NC(=O)/C(=C/c2ccc(-c3ccc(C(=O)OCC)cc3)o2)C1=O,/,/,/,/,/,8.7,
